Laboratory results as given in PubChem BioAssay (NCI).
Compounds without any hit were thinned out: in the full panel of roughly 79,000, 15% have a hit. A number with no mark means an inactive call. The source made the active and inactive calls. Rule as the data show it: active = growth inhibition above about 70%; inactive = the rest.

Assay: NCI Yeast Anticancer Drug Screen. Data for the cln2 rad14 strain (AID 165);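 also: 0% = growth equal to vehicle treated cultures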
Conditions: S. cerevisiae cln2 rad14 strain, hits give high values
Method: Growth inhibition of yeast strains with defined genetic alterations is measured as a screen for potential anti-cancer activity. Selected strains with alterations in DNA damage repair or cell cycle control were exposed to compounds and growth inhibition was measured relative to vehicle treated controls. The strain used in this assay is cln2 rad14

[1] = at 5.0 µM (retest, dose inferred, filed as 0.5)
[2] = at 50.0 µM (retest, dose inferred, filed as 5.0)

Row | SMILES | growth inhibition [1] [%] | growth inhibition [2] | growth inhibition (at 50.0 µM)
1 | CP(=O)(c1ccccc1)c1ccccc1 | 18 | -12% | 6.05%
2 | C/C(=N/O)C1CC(CCC2([N+](=O)[O-])CCC(C)(O)C(/C(C)=N/O)C2)([N+](=O)[O-])CCC1(C)O (configuration not stated) | 5 | -12% | 15.3%
3 | CCCCCCCSCC1C(=O)C23CC1CCC2C12COC(O)C1C(C)(C)C(O)CC2OC3=O (configuration not stated) | 9 | 99% (active) | 90% (active)
4 | O=c1[nH]c2ccc([N+](=O)[O-])cc2c2ccc(Cl)cc12 | 1 | 3% | -0.3%
5 | CCCCCCCCCc1cc(=O)[nH]c(=S)[nH]1 | -13 | 58% | 50.5%
6 | CC(C)C(Sc1nc(-c2ccccc2)c(-c2ccccc2)[nH]1)c1n[nH]c(=S)n1-c1ccccc1 (configuration not stated) | -24 | 97% (active) | 94.3% (active)
7 | CS(=O)(=O)OCC(COS(C)(=O)=O)C(c1ccccc1)c1ccccc1Br (configuration not stated) | 16 | 44% | 13.1%
8 | O=C1OC(CC(=O)c2ccccc2Cl)C(Cl)=C1Cl (configuration not stated) | 16 | 30% | 46.6%
9 | CS(=O)(=O)OCCN(CCOS(C)(=O)=O)c1ccc(C=Nc2ccc3ccccc3c2)cc1 | -2 | 64% | 37.7%
10 | Cc1ccccc1N=Nc1c(C)nn(C(N)=S)c1-c1ccccc1 | -6 | 87% (active) | -4.5%
11 | Cc1cc(C(=O)O)c(C)c2c1sc1ccccc12 | -64 | 81% (active) | 42%
12 | C/C=C(\C)CC/C=C/CO[Si](C)(C)C(C)(C)C | 11 | -4% | 53.6%
13 | O/N=C1/C(=C/c2ccc(Cl)c(Cl)c2)CCCC1C(NO)c1ccc(Cl)c(Cl)c1 (configuration not stated) | -6 | 97% (active) | -14.8%
14 | NCCCC(=O)NC(Cc1cnc[nH]1)C(=O)O (configuration not stated) | 1 | -2% | 32.5%
